According to the supplement of paper PMC10338343:
± gives the standard deviation.

Each sequence was assayed on EfPiwi piRISC loaded with L1MC piRNA (26 nt) (assay: pre-steady-state target cleavage rate (min^-1); auxiliary factor: 500 nM Ephydatia muelleri Gtsf1; guide: L1MC piRNA 5'p-UAACUAAAUACUAUGCAAGCUGUAGG; MIWI and MILI are mouse PIWI proteins and EfPiwi is from a freshwater sponge; tags in brackets are library labels; higher = faster piRNA-guided slicing of the target).
In short: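 The pre-steady-state cleavage rate came from a burst-and-steady-state fit to pooled data from three Cleave-'n-Seq trials, in which uncleaved targets were sequenced and normalised to depth and to weakly complementary targets. Each reaction held 0.1 nM transcribed, DNA-blocked target RNA library and 1 nM active affinity-purified piRISC carrying one synthetic guide, with or without 500 nM GTSF1 partner protein, in HEPES–potassium acetate buffer at 33 °C for 0–8 or 0–960 min. k3 was capped at 0.0001 min^-1.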

Sequence	pre-steady-state target cleavage rate
UCCUGGAUCAGCUUGCAUAGUACUUUAGUUA	0.00735 ± 0.0023
UCCUGGUAGUGCUUGCAUAGUAUUUAGUUA	0.0152 ± 0.0047
UCCUCCUACAGCUUGGUUAGUAUUUAGUAA	0.00533 ± 0.0032
UCCUGGUACAGCGUUGCAUAGUAUUUAGUUA	0.00749 ± 0.0028
UCCUGGAUGAGGCUUGCAUAGUAUUUAGUUA	0.0185 ± 0.0065
UCCUGCUAGAGCUUGCUUAGUAUUUAGUUA	0.00554 ± 0.002
UCCUGCUACUGCUUGCAUAGUAUUUUGUUA	0.0061 ± 0.0024
UCCUCCUACAGCUUGGAUAGUAUUUAGUAA	0.00895 ± 0.0035
UCCUGGAACAGCUUGCAUAGUAUUUGAGUUA	0.00552 ± 0.0019
UCCUGGAACAGCUUGCAUCGUAUUUAGUUA	0.0172 ± 0.0048
UCCUGGAACAGCUUGCAUAGUAUUUACUUA	0.00514 ± 0.0038
UCCUGGAUGAGCUUGCAUUGUAUUAAGUUA	0.0041 ± 0.0035
UCCUGGUACAGCUUGCAAACUAUUUAGUUA	0.00276 ± 0.0022
UCCUGGAUGUGCAUGCAUAGUAUUUAGUUA	0.00855 ± 0.0029
UCCUGGAACAGCUUUGCAUAGUAUUUAGUUA	0.0309 ± 0.0082
UCCUCCUUGUGCUUGCAUAGUAUUUAGUAA	0.00675 ± 0.0029
UCCUCCUACAGCAUGCAUAGUAUUUACUUA	0.00211 ± 0.0017
UCCUGCUACAGCUGGCAUAGUAUUUAGUUA	0.00937 ± 0.0024
UCCUGGAUGAGCUAGCAUUGUAUUUAGUUA	0.00519 ± 0.0032
UCCUCCUACAGCGUUGCAUAGUAUUUAGUUA	0.0299 ± 0.009

Sequence	pre-steady-state target cleavage rate
UCCUGGUACAGCUUGGAUAGUAAUUAGUUA	0.00316 ± 0.0025
UCCUGCUACAGCUUGCAUAGUAUAAAGUUA	0.00347 ± 0.0022
UCCUGCUACAGCUUUGCAUAGUAUUUAGUUA	0.0161 ± 0.0053
UCCUCCUACAGGUUGCAUUGUAUUUAGUUA	0.0124 ± 0.0028
UCCUGGAACAGGUUGCAUACUAUUUAGUUA	0.00367 ± 0.0017
UCCUGGUACAGCUAGCAUAGUAUUUAGUAA	0.00365 ± 0.0021
UCCUCCAACAGCUUGCAUAGUUUUUAGUUA	0.0119 ± 0.0041
UCCUGGAACAGCUUCCUUAGUAUUUAGUUA	0.00362 ± 0.002
UCCUGGAUGUGCUUGCAUAGUAUUUAGUUG [g2:g20:cont:t1G]	0.00803 ± 0.0029
UCCUGGAACAGCGUGCAUAGUAUUUAGUUA	0.0168 ± 0.005
UCCUGGAUGAGGUUGCAUAGUAAUUAGUUA	0.00522 ± 0.003
UCCUCCUUCAGCUUGCUUAGUAUUUAGUUA	0.0651 ± 0.022
UCCUGGUUCAGCUUGCAUAGUAUUUAGUAA	0.00696 ± 0.0035
UCCUGGUACCAGCUUGCAUAGUAUUUAGUUA	0.0109 ± 0.0044
UCCUGGAACAGCUUCCAAAGUAUUUAGUUA	0.00262 ± 0.0019
UCCUGCUACAGCUUGCAUAGUAUUUAAGUUA	0.00777 ± 0.0034
UCCUGGAACAGCUUGCAAGUAUUUAGUUA	0.00284 ± 0.0019
UCCUGGAUGUCGUCUGCAUAGUAUUUAGUUA	0.00907 ± 0.0032
UCCUCCUUCAGCUAGCAUAGUAUUUAGUUA	0.0131 ± 0.0046
